Data reported in PubChem BioAssay AID1779 (Sanford-Burnham Center for Chemical Genomics, 2009).
Hit rate of the full screen: of about 290,000 compounds, about 160 (0.055%) were called active. Cut-off read from the data, not from the text of the source: active = inhibition above about 50%; inactive = the rest. Only a selection was taken, and actives are over-represented in it overall.

Each compound was assayed against Tyrosine-protein phosphatase non-receptor type 22 (Homo sapiens) (UniProt Q9Y2R2) (assay: PTPN22 lymphoid phosphatase activity blockers – biochemical, fluorescence intensity, uHTS (AID 1779;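 note: plate controls were vehicle with enzyme for no effect and no enzyme for full effect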)). Settings: recombinant LYP phosphatase, at 11.5 µM, stronger effect = higher value.
Tyrosine-protein phosphatase non-receptor type 22 (Homo sapiens), sequence (Q9Y2R2 whole entry, looked up): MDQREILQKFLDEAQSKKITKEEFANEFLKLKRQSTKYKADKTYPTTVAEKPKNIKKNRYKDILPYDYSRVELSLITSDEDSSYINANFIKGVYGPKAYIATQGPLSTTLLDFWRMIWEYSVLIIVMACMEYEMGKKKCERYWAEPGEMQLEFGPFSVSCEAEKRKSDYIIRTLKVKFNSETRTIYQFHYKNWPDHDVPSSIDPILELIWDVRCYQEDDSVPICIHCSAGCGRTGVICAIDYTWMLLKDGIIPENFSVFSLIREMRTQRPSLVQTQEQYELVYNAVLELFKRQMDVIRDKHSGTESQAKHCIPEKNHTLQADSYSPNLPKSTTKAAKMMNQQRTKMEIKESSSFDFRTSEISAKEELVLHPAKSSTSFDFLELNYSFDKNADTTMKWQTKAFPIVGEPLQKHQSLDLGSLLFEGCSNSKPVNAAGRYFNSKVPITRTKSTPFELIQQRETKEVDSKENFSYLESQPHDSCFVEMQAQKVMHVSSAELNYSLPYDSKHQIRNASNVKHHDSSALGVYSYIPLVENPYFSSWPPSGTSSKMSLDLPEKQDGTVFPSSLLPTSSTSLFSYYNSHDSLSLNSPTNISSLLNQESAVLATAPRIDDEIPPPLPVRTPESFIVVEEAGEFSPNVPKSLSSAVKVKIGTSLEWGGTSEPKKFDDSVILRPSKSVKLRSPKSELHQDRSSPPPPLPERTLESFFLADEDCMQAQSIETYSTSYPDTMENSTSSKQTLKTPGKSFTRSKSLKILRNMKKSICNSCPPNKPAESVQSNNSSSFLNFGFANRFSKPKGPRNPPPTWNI

Structure (SMILES) | inhibition
O=c1c(-c2ccccc2)c(O)c2c(n1-c1ccccc1)CCCC2 | 66.2% (active)
Cc1cccc(NC(=O)CN2CCOCC2)c1C | -9.5% (inactive)
COc1ccc(Cc2nnc(NC(=O)c3ccccc3Cl)s2)cc1OC | -9.8% (inactive)
COc1cccc2c1NC(C(=O)O)C1CC=CC21 (stereo unspecified) | 1.7% (inactive)
NN1C(=O)/C(=C2/Sc3ccccc3N2CCCS(=O)(=O)O)SC1=S | -6.6% (inactive)
COc1ccc(COc2ccc(S(=O)(=O)N3CCCC3)cc2C(N)=O)cc1F | -6% (inactive)
COc1ccc(Cc2nnc(NC(=O)c3ccccc3F)s2)cc1OC | 66.6% (active)
Cc1ccccc1NS(=O)(=O)c1cc(S(C)(=O)=O)ccc1Cl | -0.4% (inactive)
O=C1/C(=C2\C(=O)N(Cc3ccc(F)cc3)c3ccccc32)SC(=S)N1CCS(=O)(=O)O | -1.2% (inactive)
O=C(Cn1c(=O)n(-c2cccc(C(F)(F)F)c2)c(=O)c2sccc21)NCC1CCCO1 (stereo unspecified) | -9.3% (inactive)
O=C(O)c1cccc(-n2cccc2/C=C2/NC(=O)N(c3cccc(Cl)c3)C2=O)c1 | 0.3% (inactive)
COc1ccc(-c2nc(SC)n(C(=O)c3ccco3)n2)cc1 | -4.5% (inactive)
CCC(=O)N(Cc1cc2cc(OC)ccc2[nH]c1=O)c1cccc(C)c1 | -4.9% (inactive)
C=CCN(CC=C)C(=S)NC(=O)/C=C/c1ccc(C)cc1 | 65.4% (active)
CC(=O)c1ccc(-n2c(CCC(=O)O)ccc2-c2ccc(C)cc2)cc1 | -5.2% (inactive)
N#C/C(=C\c1ccc(OCc2ccc(Br)cc2)cc1)C(=O)Nc1cccc(C(=O)O)c1 | 93.4% (active)
N#C/C(=C\c1ccc(OCc2ccc(F)cc2)cc1)C(=O)Nc1cccc(C(=O)O)c1 | 5.5% (inactive)
CCCc1nc(SCC(=O)c2ccc(OC)cc2)c2c(=O)n(C)c(=O)n(C)c2n1 | 7.4% (inactive)
N#C/C(=C(/O)c1ccc(C(=O)c2ccccc2)cc1)c1nc2ccccc2[nH]1 | -4.1% (inactive)
O=C(NC(=S)Nc1ccc(CN2CCOCC2)cc1)c1ccc(-c2ccc(Br)cc2)o1 | -14.4% (inactive)
O=C(Nc1ccc(Cl)cc1)c1ccc(OC2CSC2)cc1 | 67.9% (active)
Cc1ccc2c(C)c(C(=O)NCC(C)(C)N3CCOCC3)oc2c1C | -8.2% (inactive)
Cc1ccc(-n2c(=O)c3sccc3n(CC(=O)NCC3CCCO3)c2=O)cc1F (stereo unspecified) | 68.5% (active)
Cc1ccc(CNC(=O)c2cncc(Br)c2)cc1 | -2.9% (inactive)

Structure (SMILES) | inhibition
Cc1cccc(NC(=O)c2cc(-c3ccc(C)s3)nc3ccccc23)n1 | 6.1% (inactive)
COCCNC(=O)C(c1ccco1)N(Cc1ccc(OC)cc1)C(=O)Cn1nnc2ccccc21 (stereo unspecified) | 10.9% (inactive)
Cc1cc(NC(=O)Nc2ccc(Cl)cc2)no1 | -8.1% (inactive)
O=C(COC(=O)c1cc(-c2cccs2)nn1-c1ccccc1)Nc1ccc(F)c([N+](=O)[O-])c1 | -7.7% (inactive)
COc1cccc(NS(=O)(=O)c2ccc3c(c2)C2C=CCC2C(c2ccc(C(=O)O)cc2)N3)c1 (stereo unspecified) | 16.1% (inactive)
CCOC(=O)c1c(C)[nH]c(C)c1C(=O)CSc1nc2ccccc2n1CC | -7.1% (inactive)
Cc1ccc(-c2csc(=S)[nH]2)cc1 | -4% (inactive)
C(=N\Nc1nc(-c2ccccc2)cs1)/c1cccnc1 | 4.2% (inactive)
FC(F)(F)c1cc(Cl)c2nnc(-c3cccnc3)n2c1 | -4.4% (inactive)
Cc1cc(/C=N/n2cnnc2)c(O)c([N+](=O)[O-])c1 | -3.1% (inactive)
Cc1ccc(S(=O)(=O)c2nc(-c3ccccc3)oc2NCCCN2CCOCC2)cc1 | 3.6% (inactive)
NC(=O)Nc1ccc(C(=O)OCC(=O)Nc2cccc(S(=O)(=O)NC3=NCCCCC3)c2)cc1 | -1.2% (inactive)
CCCCCOc1ccc(CN2CCOCC2)cc1Cl | 50.2% (active)
O=C(c1cccs1)N1CCCC1 | -12% (inactive)
COc1ccc(C(=O)Nc2cccc(C(=O)N3CCCC3)c2)cc1 | -7.1% (inactive)
O=S(=O)(/C=C/c1ccccc1)NC1CCCCCCC1 | -7.9% (inactive)
Cn1cccc1Cc1nnc(SCC(=O)Nc2ccccc2F)n1-c1ccc(F)cc1 | 8.3% (inactive)
COc1cc(/C=C2/SC(=S)N(CCC(=O)Nc3ccc(C(=O)O)cc3)C2=O)cc(OC)c1OC | -0.9% (inactive)
CC(C)CC1=NN(C(=O)c2ccco2)C(O)(C(F)(F)F)C1 (stereo unspecified) | -6.1% (inactive)
CC1(C)CCC(=O)N(c2ccccc2)C1=O | -3% (inactive)
CCCCC(CC)C(=O)NCc1ccc(F)cc1 (stereo unspecified) | -9.2% (inactive)
Cn1c(SCC(=O)N2CCN(c3ccccc3)CC2)nnc1-c1ccco1 | -8.2% (inactive)
O=C(COC(=O)c1ccccc1F)c1ccc(-n2nncc2-c2ccco2)cc1 | -3.3% (inactive)
Cc1cc(NC(=O)Cn2c(=O)n(CCCCC(=O)NC3CCN(Cc4ccccc4)CC3)c(=O)c3ccccc32)n[nH]1 | 73.8% (active)

Structure (SMILES) | inhibition
COCCn1c(C)cc(C(=O)COc2ncnc3ccc(Br)cc23)c1C | -1.5% (inactive)
COc1ccc(C(C#N)(CCC#N)CCC#N)cc1OC | 56.1% (active)
O=C(NNC(=O)c1ccccc1)C(=O)N1CCCCC1 | 2.5% (inactive)
COc1ccc(/C=C2\SC(N)=NC2=O)cc1Br | -4.5% (inactive)
CCNS(=O)(=O)c1cc(S(C)(=O)=O)ccc1Cl | 85.1% (active)
COc1ccc(C(=O)NCCNC(C)=O)cc1S(=O)(=O)NCc1ccc(Cl)cc1 | -8.9% (inactive)
CSc1nc(-c2ccccc2)nn1C(=O)c1ccco1 | -3% (inactive)
CSCC[C@H](NC(=O)Nc1cccc(C(F)(F)F)c1)C(=O)O | 61.2% (active)
O=C(NNc1c(Cl)cccc1Cl)c1cccs1 | -4.8% (inactive)
COC(=O)C1=NN(C(=O)c2cccc(Cl)c2)C(O)(C(C)(C)C)C1 (stereo unspecified) | 65.7% (active)
CCC1CCCCN1CCCNC(=O)c1ccc(CS(=O)(=O)Cc2ccc(Cl)cc2)o1 (stereo unspecified) | -7.2% (inactive)
C=CCNc1nc(C(F)(F)F)nc2c1nnn2Cc1ccccc1Cl | -2.4% (inactive)
CC(C)=NOCc1ccc(-c2cn([C@@H]3COC[C@H]3O)nn2)cc1 | -2.9% (inactive)
O=C(NC(=S)Nc1ccccc1C(=O)O)c1ccc(-c2ccc(Br)cc2)o1 | 1.2% (inactive)
COc1ccc2[nH]c(C)c(CCNC(=S)Nc3ccccc3C)c2c1 | 0.8% (inactive)
CC1=NN(C(=O)c2ccc(Cn3ccc([N+](=O)[O-])n3)cc2)C(O)(C(F)(F)F)C1 (stereo unspecified) | 63.4% (active)
NS(=O)(=O)c1ccc(NC(=O)C2C3C=CC(C3)C2C(=O)O)cc1 (stereo unspecified) | -7.2% (inactive)
CC(=O)c1cccc(NC(=O)NC(C)c2ccc3c(c2)OCO3)c1 (stereo unspecified) | -12.5% (inactive)
CC(C)(C)c1ccc(C2(C)NC(=O)N(CC(=O)NCc3cccs3)C2=O)cc1 (stereo unspecified) | -8.4% (inactive)
O=C1C=C(NCc2ccccc2)CCC1 | -5.3% (inactive)
CCCc1nc2ccc([N+](=O)[O-])cc2[nH]1 | -5.4% (inactive)
c1cc(OCCCN2CCCCC2)ccc1CN1CCCCC1 | -8% (inactive)
COc1ccccc1NC(=O)CSc1nnc(Cc2cccn2C)n1-c1ccc(F)cc1 | 1.1% (inactive)
CC(C)Cc1nc(S(=O)(=O)c2ccc(Cl)cc2)c(N2CCOCC2)o1 | 81.8% (active)

Structure (SMILES) | inhibition
CCn1cc(CNC(=O)c2cccc([N+](=O)[O-])c2)cn1 | -11.2% (inactive)
COc1cc(=O)n(C)c2ccccc12 | -3.8% (inactive)
COC(=O)CSCC(=O)Nc1nnc(-c2cccc(C)c2)s1 | 5% (inactive)
N#C/C(=C\c1ccccc1OCc1ccc(C(=O)O)cc1)c1ccccc1 | -4.4% (inactive)
CCOc1ccc(C2C(C#N)=C(N)Oc3cc(C)n(CCN4CCOCC4)c(=O)c32)cc1OCC (stereo unspecified) | 61.4% (active)
O=C(N/N=C/c1ccccn1)c1ccccc1 | 2.8% (inactive)
CC(O)CNc1nc2c(c(=O)n(Cc3ccc(Cl)c(Cl)c3)c(=O)n2C)n1C (stereo unspecified) | -3.6% (inactive)
CC1CCCC(NC(=O)COC(=O)CCc2ccccc2)C1C (stereo unspecified) | -5.4% (inactive)
Cc1cc(=O)oc2cc(OCCSCCN3CCOCC3)ccc12 | -5.9% (inactive)
O=C(Nc1nccs1)c1ccc(S(=O)(=O)NCC2CCCCC2)cc1 | 9.6% (inactive)
Cc1c(-n2c(=S)[nH]c3ccccc3c2=O)c(=O)n(-c2ccccc2)n1C | -7.5% (inactive)
Cc1cc2oc(=O)cc(CN(C)Cc3ccccc3F)c2cc1Cl | -0.7% (inactive)
CCOc1cc(/C=C(\C#N)C(=O)Nc2cccc(C(=O)O)c2)ccc1OCc1ccccc1Cl | -2.4% (inactive)
CC(=O)Nc1ccc(NC(=O)CSc2ccc(C)cc2)cc1 | -2.7% (inactive)
CC1CCCCN1Cc1ccc(-c2nnn(CC(=O)NC3CCCCC3)n2)cc1 (stereo unspecified) | -2.1% (inactive)
CCN(CCCNC(=O)C1CCN(S(=O)(=O)c2cccc3nonc23)CC1)Cc1ccccc1 | -4.7% (inactive)
COc1ccc(/C=C2\SC(=S)N(CCCC(=O)Nc3ccc(C(=O)O)cc3)C2=O)cc1OC | -1.9% (inactive)
CN1CCN(S(=O)(=O)c2ccc3ccccc3c2)CC1 | -4.3% (inactive)
COc1cc(C2SCC(=O)N2CCCN(C)C)cc(OC)c1OC (stereo unspecified) | -6.3% (inactive)
N#C/C(=C/c1ccccc1OCc1ccc(F)cc1)c1ccc(C(=O)O)cc1 | -6.7% (inactive)
CN(C)S(=O)(=O)N1CCN(S(=O)(=O)c2ccc3ccccc3c2)CC1 | 71.6% (active)
Cc1ccc(-n2c(=O)c3cc4c(=O)n(-c5ccc(C)c(C)c5)c(=O)c4c(C(=O)c4ccc(C(=O)O)cc4)c3c2=O)cc1C | 85.8% (active)
CCC(C)(C(=O)NC1CCCC1)N(C(=O)c1cnccn1)c1c(C)n(C)n(-c2ccccc2)c1=O (stereo unspecified) | 1.7% (inactive)
CCOc1ccccc1NC(=O)CSc1nnc(Cc2cccn2C)n1-c1ccc(F)cc1 | 64.9% (active)
